# Compounds without any hit were thinned out: in the full panel of roughly 79,000, 15% have a hit. Calls of active or inactive are those of the source. No stated cut-off is given here; in the data, active means growth inhibition above about 70%; inactive means the rest.
# Assay: NCI Yeast Anticancer Drug Screen. Data for the CLN2oe strain (AID 163);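 further: 0% = growth of vehicle-only control cultures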
# Details: S. cerevisiae CLN2oe strain, at 1.2 µM, hits give high values
# Procedure, shortened: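 Here, growth inhibition in a cell-cycle-altered yeast strain after compound exposure was quantified against vehicle control growth.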
row,Compound,growth inhibition
1,COc1ccc(/C=C2\CCc3ccccc3C2=O)cc1OC,21% (inactive)
2,O=Cc1ccccc1B(O)O,-4% (inactive)
3,CC(=O)CC[N+](C)(C)C,17% (inactive)
4,O=C(O)[C@H]1[C@@H](C2CCCCC2)O[C@@H](C2CCCCC2)O[C@H]1C(F)(F)F,-1% (inactive)
5,CN(NC(=O)/C(=C/C=C/c1ccccc1)NC(=O)c1ccccc1)C1=C(Cl)C(=O)[N+](c2ccccc2)=CC1,-1% (inactive)
6,CCCCOc1ccc(Nc2c3ccccc3nc3ccccc23)cc1,-26% (inactive)
7,N#C/C(=C1C=C/C(=N\O)C(Cl)=C\1)c1ccccc1,2% (inactive)
8,COc1ccc(C(=O)OCCc2ccccc2)cc1,-3% (inactive)
9,Cc1c2ccncc2c(C)c2c1oc1ccccc12,12% (inactive)
10,CCCC#CCOC(=O)c1cc([N+](=O)[O-])cc([N+](=O)[O-])c1,-2% (inactive)
11,Nc1nc(Nc2ccccc2)nc(Nc2ccccc2)n1,-7% (inactive)
12,COc1ccc(/C=C2\S/C(=N/Nc3nc(-c4ccccc4)cs3)NC2=O)cc1OC,44% (inactive)
13,CC(O)CN1C(=O)c2cccc3cc([N+](=O)[O-])cc(c23)C1=O (centres undefined),20% (inactive)
14,Cn1c(COc2ccc(/C=N/NC(=O)CCC(=O)N/N=C/c3ccc(OCc4c[n+]5ccccc5n4C)cc3)cc2)c[n+]2ccccc12,-5% (inactive)
15,COC1=C(N=[N+]=[N-])C(=O)c2ncccc2C1=O,-5% (inactive)
16,CCN(CC)c1ccc(N=Nc2cc(S(=O)(=O)O)ccc2O)c(O)c1,8% (inactive)
17,O=C1C(C(O)(C(F)(F)F)C(F)(F)F)CCC1C(O)(C(F)(F)F)C(F)(F)F (centres undefined),5% (inactive)
18,CN(C)CCNC(=O)c1cccc2nc3c(ccc4ccccc43)nc12,-5% (inactive)
19,O=S(=O)(CCC[C@H]1[C@@H](CCOCc2ccccc2)C2CCCN1O2)c1ccccc1 (some centres undefined),1% (inactive)
20,CCC(C)/C(C)=N/NC(N)=O (centres undefined),-7% (inactive)
21,Nc1c([N+](=O)[O-])cc2c3c(cccc13)CC2,8% (inactive)
22,CC1=Cc2ccc(C)cc2C(=O)C1=O,2% (inactive)
23,C=Cc1c(C)c(O)cc2c1-c1ccc(O)c(C)c1CC2,10% (inactive)
24,C[n+]1c(-c2ccc(NC(=O)c3ccc(C(=O)Nc4ccc(-c5cn6ccccc6[n+]5C)cc4)cc3)cc2)cn2ccccc21,-1% (inactive)
25,CNC(=O)OCc1c(COC(=O)NC)c(C)n(-c2ccc(Cl)c(Cl)c2)c1C,-30% (inactive)
26,[O-]c1c2cc(-[n+]3c(-c4ccccc4)cc(-c4ccccc4)cc3-c3ccccc3)cc1COCCOCCOCCOCCOC2,-6% (inactive)
27,C[Si](C)(C)Cc1ccccc1C(=O)O,9% (inactive)

# Same assay, conditions: S. cerevisiae CLN2oe strain, at 3.7 µM, hits give high values
row,Compound,growth inhibition
1,COc1ccc(/C=C2\CCc3ccccc3C2=O)cc1OC,22% (inactive)
2,O=Cc1ccccc1B(O)O,11% (inactive)
3,CC(=O)CC[N+](C)(C)C,28% (inactive)
4,O=C(O)[C@H]1[C@@H](C2CCCCC2)O[C@@H](C2CCCCC2)O[C@H]1C(F)(F)F,-1% (inactive)
5,CN(NC(=O)/C(=C/C=C/c1ccccc1)NC(=O)c1ccccc1)C1=C(Cl)C(=O)[N+](c2ccccc2)=CC1,5% (inactive)
6,CCCCOc1ccc(Nc2c3ccccc3nc3ccccc23)cc1,0% (inactive)
7,N#C/C(=C1C=C/C(=N\O)C(Cl)=C\1)c1ccccc1,3% (inactive)
8,COc1ccc(C(=O)OCCc2ccccc2)cc1,-9% (inactive)
9,Cc1c2ccncc2c(C)c2c1oc1ccccc12,30% (inactive)
10,CCCC#CCOC(=O)c1cc([N+](=O)[O-])cc([N+](=O)[O-])c1,11% (inactive)
11,Nc1nc(Nc2ccccc2)nc(Nc2ccccc2)n1,-6% (inactive)
12,COc1ccc(/C=C2\S/C(=N/Nc3nc(-c4ccccc4)cs3)NC2=O)cc1OC,79% (active)
13,CC(O)CN1C(=O)c2cccc3cc([N+](=O)[O-])cc(c23)C1=O (centres undefined),0% (inactive)
14,Cn1c(COc2ccc(/C=N/NC(=O)CCC(=O)N/N=C/c3ccc(OCc4c[n+]5ccccc5n4C)cc3)cc2)c[n+]2ccccc12,-3% (inactive)
15,COC1=C(N=[N+]=[N-])C(=O)c2ncccc2C1=O,13% (inactive)
16,CCN(CC)c1ccc(N=Nc2cc(S(=O)(=O)O)ccc2O)c(O)c1,18% (inactive)
17,O=C1C(C(O)(C(F)(F)F)C(F)(F)F)CCC1C(O)(C(F)(F)F)C(F)(F)F (centres undefined),2% (inactive)
18,CN(C)CCNC(=O)c1cccc2nc3c(ccc4ccccc43)nc12,-1% (inactive)
19,O=S(=O)(CCC[C@H]1[C@@H](CCOCc2ccccc2)C2CCCN1O2)c1ccccc1 (some centres undefined),6% (inactive)
20,CCC(C)/C(C)=N/NC(N)=O (centres undefined),0% (inactive)
21,Nc1c([N+](=O)[O-])cc2c3c(cccc13)CC2,14% (inactive)
22,CC1=Cc2ccc(C)cc2C(=O)C1=O,2% (inactive)
23,C=Cc1c(C)c(O)cc2c1-c1ccc(O)c(C)c1CC2,5% (inactive)
24,C[n+]1c(-c2ccc(NC(=O)c3ccc(C(=O)Nc4ccc(-c5cn6ccccc6[n+]5C)cc4)cc3)cc2)cn2ccccc21,-4% (inactive)
25,CNC(=O)OCc1c(COC(=O)NC)c(C)n(-c2ccc(Cl)c(Cl)c2)c1C,-4% (inactive)
26,[O-]c1c2cc(-[n+]3c(-c4ccccc4)cc(-c4ccccc4)cc3-c3ccccc3)cc1COCCOCCOCCOCCOC2,1% (inactive)
27,C[Si](C)(C)Cc1ccccc1C(=O)O,12% (inactive)

# Reference: PubChem BioAssay (NCI)
